A short description of test [1]: qHTS assay for small molecule agonists of the p53 signaling pathway (AID 651631; calls by dose curve; further: nearly all actives have a fitted effect of over 15% in size). In short, it runs like this:
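We treat p53RE-bla HCT-116 cells with compounds for 16 h at 37 °C, add LiveBLAzer B/G FRET substrate for 2 h at room temperature, and measure fluorescence intensity.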

Test [2] in a line: qHTS assay for small molecules that induce genotoxicity in human embryonic kidney cells expressing luciferase-tagged ATAD5 (AID 651632). Further: nearly all actives have a fitted effect of over 15% in size. Further: potency means the concentration at half of the fitted maximal effect. Summed up:
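Luminescent reporter readout, HEK293T ATAD5-luc line: 16 hr drug exposure (37C, 5% CO2) followed by Amplite, 30 min RT.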

Test [3] is described as follows: qHTS assay for small molecule agonists of the p53 signaling pathway - cell viability (AID 651633; calls by dose curve;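 further: p53RE-bla HCT reporter cells with a stable beta-lactamase p53 reporter; series mostly up to about 83 µM; nearly all actives have a fitted effect of over 30% in size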). In short, it runs like this:
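p53RE-bla cells, seeded at 4,000 per well and rested 5 h at 37 C/5% CO2, received compounds in DMSO for 16 h at 37 C. CellTiter-Glo was then added, and luminescence was read after 30 min at room temperature to gauge cytotoxicity.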

The nature of test [4]: qHTS assay for small molecules that induce genotoxicity in human embryonic kidney cells expressing luciferase-tagged ATAD5 - cell viability (AID 651634; calls by dose curve; further: nearly all actives have a fitted effect of over 25% in size). Summed up:
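Viability read: CellTiter-Fluor fluorescence, 30 min at 37C. Cells: HEK293T, luciferase-tagged ATAD5. Exposure: 15.5 hr, 37C, 5% CO2, compound or DMSO vehicle.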
For orientation: In qHTS, concentration-response curves come from the screen itself.

Test [5] in a line: qHTS assay for small molecule disruptors of the mitochondrial membrane potential - cell viability (AID 720634; calls by dose curve; further: nearly all actives have a fitted effect of over 20% in size; further: potency means the concentration at half of the fitted maximal effect). Summed up:
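HepG2, 1 hr compound, 37 C. ATP luminescence via CellTiter-Glo, 30 min RT, same well as m-MPI.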

Test [6] is described as follows: qHTS assay for small molecule disruptors of the mitochondrial membrane potential (AID 720635). Further: potency means the concentration at half of the fitted maximal effect. In short, it runs like this: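 HepG2 cells (2,000/well) attached overnight at 37C, then took compound for 1 hr at 37C, 5% CO2. Mito-MPS dye was added for 30 min; fluorescence was read at 490/535 nm (monomers) and 540/590 nm (aggregates).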
The nature of test [7]: qHTS assay to test for compound auto fluorescence at 590 nm (red) in HepG2 cells (AID 720674). In short, it runs like this: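 Rose Bengal sodium served as the red fluorophore standard. HepG2 monolayers (overnight attachment, MEM with 10% FBS) were exposed to test compounds for 1 hr at 37 C and read at Ex 540/Em 590 nm.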
A short description of test [8]: qHTS assay to test for compound auto fluorescence at 535 nm (green) in HepG2 cells (AID 720675).
Test [9] can be described thus: qHTS assay to test for compound auto fluorescence at 460 nm (blue) in HEK293 cells (AID 720678). In short, it runs like this:
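Triamterene serves as the blue fluorophore standard. Compound signal at 405/460 nm is read in HEK293 wells (2,000 cells, 10% dialyzed FBS) after overnight treatment at 37C.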

Test [10] in a line: qHTS assay to test for compound auto fluorescence at 590 nm (red) in HEK293 cells (AID 720679). Summed up:
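We plated HEK293 cells in 10% dialyzed FBS medium, let them adhere for 4-5 hr, then added 23 nL compound. Overnight at 37C and 5% CO2 preceded fluorescence measurement at 540/590nm.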

Test [11] in a line: qHTS assay to test for compound auto fluorescence at 535 nm (green) in HEK293 cells (AID 720680).
Test [12] is described as follows: qHTS assay to test for compound auto fluorescence at 460 nm (blue) in HEK293 cell free culture (AID 720681). In short, it runs like this:
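Test compounds were pinned into cell-free culture medium (DMEM with 10% FBS) and fluorescence was read directly at Ex/Em 405/460 nm. Signals were expressed as fluorescence equivalents of triamterene, with DMSO vehicle as control.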

The nature of test [13]: qHTS assay to test for compound auto fluorescence at 535 nm (green) in HEK293 cell free culture (AID 720682). In short, it runs like this:
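Green-channel intensity (Ex/Em 485/535 nm) was recorded from compound-treated wells containing only DMEM with 10% FBS. Fluorescein provided the equivalency standard.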

A short description of test [14]: qHTS assay to test for compound auto fluorescence at 590 nm (red) in HEK293 cell free culture (AID 720683). Summed up:
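Tox21 10K library compounds were pinned into cell-free DMEM with 10% FBS and fluorescence was read at excitation 540 nm. Activity is expressed as Rose Bengal sodium equivalency.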

Test [15] can be described thus: qHTS assay to test for compound auto fluorescence at 590 nm (red) in HepG2 cell free culture (AID 720684). Summed up:
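Red fluorescence (540 nm excitation, 590 nm emission) was measured after compound transfer into cell-free MEM supplemented with 10% FBS. Values are equivalencies against Rose Bengal sodium.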

Test [16] can be described thus: qHTS assay to test for compound auto fluorescence at 460 nm (blue) in HepG2 cell free culture (AID 720685). Summed up:
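Compound (23 nL) or DMSO pinned into cell-free MEM with 10% FBS; blue fluorescence read at 405/460 nm excitation/emission, expressed as auto-fluorescence equivalency to triamterene.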

The nature of test [17]: qHTS assay to test for compound auto fluorescence at 535 nm (green) in HepG2 cell free culture (AID 720686).
The nature of test [18]: qHTS assay to test for compound auto fluorescence at 460 nm (blue) in HepG2 cells (AID 720687). Summed up: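 Cells (2,000/well in MEM with 10% FBS) attached overnight at 37 C, then were exposed to compound or DMSO for 1 hr at 37 C, 5% CO2. Fluorescence read at Ex/Em 405/460 nm, expressed as triamterene-equivalent signal.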
In test [19] the target is Glucocorticoid receptor (Homo sapiens) (UniProt P04150). The test is described as follows: qHTS assay to identify small molecule antagonists of the glucocorticoid receptor (GR) signaling pathway (AID 720692; active means well fitted inhibition curve with a large enough effect in the signal ratio in the repeat runs, not every such curve was filed as active; the % refers to the signal ratio). In short, it runs like this:
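Inhibition of glucocorticoid signalling is measured in HeLa cells with a GRE-controlled beta-lactamase reporter; cells are co-treated with compound and 5 nM dexamethasone (final) for 18 h before FRET substrate readout.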

Test [20] has the same target. The test is described as follows: qHTS assay to identify small molecule agonists of the glucocorticoid receptor (GR) signaling pathway (AID 720691; active means well fitted activation curve with a large enough effect in the signal ratio in the repeat runs, not every such curve was filed as active; the % refers to the signal ratio). In short, it runs like this: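 qHTS in GR-bla HeLa cells: 4 h settling at 37 C/5% CO2, 18 h compound incubation at 37 C, 2 h LiveBLAzer B/G FRET substrate at room temperature, fluorescence intensity measured.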

The source of these data is PubChem BioAssay (Tox21).

Several values for one entry are separate records, joined by “and”; a condition that tells them apart may be missing. Equal entries are not always repeated. Records with an inconclusive call do not appear. Activity calls are given as the source filed them. Unless noted, the call rests on the fitted dose curve; in most records, active means well fitted curve in the direction sought with a large enough effect in the repeat runs; inconclusive means weak or mixed curves; inactive means no such curve, though single readings can be large; an effect the other way counts as inactive or inconclusive.

Chain of Glucocorticoid receptor (Homo sapiens) (P04150 whole entry, looked up): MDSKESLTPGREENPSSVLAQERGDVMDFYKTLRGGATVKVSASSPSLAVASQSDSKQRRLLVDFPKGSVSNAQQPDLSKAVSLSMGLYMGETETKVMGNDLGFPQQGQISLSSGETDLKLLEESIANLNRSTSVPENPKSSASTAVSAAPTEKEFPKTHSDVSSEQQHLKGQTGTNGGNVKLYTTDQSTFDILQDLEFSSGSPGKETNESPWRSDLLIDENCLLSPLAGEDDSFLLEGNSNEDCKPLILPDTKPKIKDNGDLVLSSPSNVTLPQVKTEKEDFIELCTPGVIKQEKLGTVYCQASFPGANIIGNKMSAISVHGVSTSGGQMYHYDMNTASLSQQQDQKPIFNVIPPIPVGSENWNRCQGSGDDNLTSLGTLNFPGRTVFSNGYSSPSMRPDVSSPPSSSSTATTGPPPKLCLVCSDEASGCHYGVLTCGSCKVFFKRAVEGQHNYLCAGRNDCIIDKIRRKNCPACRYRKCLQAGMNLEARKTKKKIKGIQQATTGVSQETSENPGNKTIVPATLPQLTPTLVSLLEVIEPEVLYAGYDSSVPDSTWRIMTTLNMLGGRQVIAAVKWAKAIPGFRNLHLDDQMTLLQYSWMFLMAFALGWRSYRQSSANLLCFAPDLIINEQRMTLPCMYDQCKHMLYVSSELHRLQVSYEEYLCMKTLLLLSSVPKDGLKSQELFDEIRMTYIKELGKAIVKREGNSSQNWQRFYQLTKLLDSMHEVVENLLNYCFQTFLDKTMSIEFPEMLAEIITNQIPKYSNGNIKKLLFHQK

Regarding `CCCCOCCOCCSC#N`, the Potency result in test [1], in test [2], in [3], in [4], in test [5] and in test [6] was “inactive” throughout. Also, the Potency entry in test [19] was “inactive”. Also, the compound was classed as inactive in test [7], in test [8], in test [9], in test [10], in test [11] and in test [12]. Further, the result in [13], in [14], in test [15], in [16], in [17] and in [18] was inactive.
On to `C=C(C)C(N)=O`, for which the Potency result in test [1], in test [2], in [3], in test [4], in [5] and in [6] was “inactive” in each case. In addition, the result in [7], in test [8], in [9], in [10], in test [11] and in test [12] was inactive. Moreover, the compound was classed as inactive in [13], in test [14], in [15], in [16], in test [17] and in test [18].
Consider `Cc1cccc(C)c1O`, for which the Potency entry in test [1], in test [2], in test [3], in test [4], in test [5] and in test [6] was “inactive” throughout. Besides, the call in [7], in test [9], in test [10], in test [11], in test [12] and in test [13] was inactive. Also, the outcome in [14], in [15], in test [16], in [17] and in [18] was inactive.
In the case of `Cc1ccc(O)c(-n2nc3ccccc3n2)c1`, the Potency entry in test [1], in test [3], in [4], in test [20] and in test [19] was “inactive” each time. Further, the Potency in test [2] was 9.44 µM (active) and 6.11 µM (active); in test [5] it was 30.6 µM (active); in test [6], 21.1 µM (active) and 60.6 µM (active) and 30.6 µM (active). For the same compound, the compound was called inactive in test [7], in test [8], in test [9], in test [10], in [11] and in test [12]. Also, the compound was called inactive in [13], in test [14], in test [15], in test [16], in test [17] and in test [18].
Consider `CC(=O)Oc1ccccc1C(=O)O`, for which the Potency result in test [1], in test [2], in [3], in test [4], in [5] and in test [6] was “inactive” in each case. The Potency result in [19] is “inactive”. The compound was classed as inactive in test [7], in test [8], in test [9], in test [10], in [11] and in [12]. In addition, the result in test [13], in [14], in [15], in test [16], in test [17] and in [18] was inactive.
Take `C=CCOC(=O)CC(C)C`: the Potency result in test [1], in test [2], in test [3], in test [4], in [5] and in test [6] was “inactive” throughout. Besides, the Potency entry in [20] and in test [19] was “inactive” each time. The compound was called inactive in [7], in test [9], in test [10], in [11], in test [12] and in test [13]. For the same compound, the compound was called inactive in test [14], in test [15], in test [16], in test [17] and in test [18].
`CC(O)COc1ccccc1` (stereo not drawn): the Potency entry in test [1], in test [2], in test [3], in [4], in test [5] and in test [6] was “inactive” throughout. Also, in test [19], the Potency entry is “inactive”. Besides, the compound was called inactive in test [7], in test [9], in [10], in test [11], in [12] and in test [13]. For the same compound, the result in test [14], in test [15], in [16], in test [17] and in test [18] was inactive.
`Nc1cccc(N)c1`: the Potency entry in test [1], in test [2], in [3], in test [4] and in [5] was “inactive” throughout. For the same compound, in test [6], the Potency was 24 µM (active). Moreover, the call in test [7], in test [8], in test [9], in test [10], in [11] and in test [12] was inactive. In addition, the compound was called inactive in test [13], in test [14], in test [15], in test [16], in [17] and in test [18].
